Laboratory results as given in ChEMBL document CHEMBL4513216, “Probing the Open Global Health Chemical Diversity Library for Multistage-Active Starting Points for Next-Generation Antimalarials” (ACS Infect Dis, 2020).
Out of some 69,000 compounds screened, about 8,600 (12%) showed an effect of 50% or more. The sample holds strong results, similar compounds and a random draw of the others, so the mix is not that of the screen.

Tested on: Plasmodium berghei
Assay: Screen against P. berghei liver stage (PbLuc), transformed with Luciferase, at 10uM
Type: functional, HepG2
Conditions: tested at 10 uM

Structure (SMILES) | INHIBITION [%]
COC(=O)c1cccc(C(=O)N2CCN(c3ccc(OC)cc3)CC2)n1 | 5.51
O=C1CSC(c2ccc(F)c(Cl)c2)c2c(n(C3CCOCC3)[nH]c2=O)N1 (centres undefined) | 72.8
COCC(=O)N[C@@H]1CN(Cc2ccc3c(c2)OCCO3)C[C@H]1O | 52
COCCCNc1ncnc2c1CCN(C(=O)CC1C=CCC1)CC2 (centres undefined) | 48.2
CCc1nc(CS(=O)(=O)Cc2noc(C3CC3)n2)cs1 | 34
Cc1cc2cccc(C(=O)N3CCOC4(CNCCOC4)C3)c2o1 (centres undefined) | 30.5
CC(C)(C)CC(=O)NCCCn1cncn1 | 40.6
CNc1cncc(C2CCCN2S(=O)(=O)c2cccc(F)c2)n1 (centres undefined) | 14.7
C/C=C(\C)CN1C[C@H](NC(=O)CCOC)[C@@H](c2ccc(C)o2)C1 | 63.5
CS(=O)(=O)N1C[C@@H](Oc2ccccn2)[C@H]2OCCC[C@H]21 | 29
CCOc1ncnc2c1CCN(C(=O)c1ccncc1F)CC2 | 54.4
Cn1nnnc1SCCC(=O)NCC1Cc2ccccc2O1 (centres undefined) | -0.554
CC1(C)CNC(=O)CN(C(=O)COc2ccccc2)C1 | 55.5
CCc1nc(C)c(CN2CCN(c3ncnc4scc(C)c34)CC2)[nH]1 | 30.5
Cn1cccc1C(=O)NCc1cnc2n1CCN(CC1CC1)C2 | -13
O=C1CO[C@H]2CN(Cc3cccc4[nH]ccc34)C[C@@H]2N1C1CCOCC1 | 26.8
CCS(=O)(=O)CCN1CCN(C(C)c2cccnc2)CC1 (centres undefined) | 24.2
CC(=O)N(C)Cc1ccccc1NCc1c(C)cccc1C | 50.2
Cc1cc(C)nc(N2CCN(Cc3nccn3C)CC2)n1 | 7.52
O=C1N(Cc2ccc(F)c(F)c2)CCCC1(O)CNCc1ccccn1 (centres undefined) | 4.25
O=C(C1CC=CC1)N1CCc2c(COCc3ccncc3)cncc2C1 | 6.8
CC(C)(C)Cc1noc2ncc(C(=O)N3CCC3)cc12 | 29
CCSCCNc1nc(-c2ccccn2)nc2c1c(C)nn2C | 51.3

Structure (SMILES) | INHIBITION [%]
CNc1nccc(-c2cn(C)nc2C)n1 | 29.4
Cc1cc(C(=O)NC2CCc3c(ccc(=O)n3CC(C)C)C2)no1 (centres undefined) | 2.7
Cc1cc(C)n(CC2CN(Cc3nc(C)c(C)o3)CCO2)n1 (centres undefined) | -47.6
COc1cccc(-n2nnc(C(=O)N3CCC(C(N)=O)CC3)c2C)c1 | 13.115
Cc1cncc(Oc2ccc(CO)cc2)n1 | 44.3
COc1cc(C(=O)NC(CC(=O)O)c2cccs2)cc(OC)c1C (centres undefined) | 5.03
Cc1nn(CC(C)C)c(C)c1CC(=O)N1CCCC(CNS(C)(=O)=O)C1 (centres undefined) | 24.1
COc1ccc(CC(=O)N2CCCC2Cn2cc(C)cn2)c(OC)c1 (centres undefined) | 43.2
Cc1cc(C)nc(NC2CC(=O)N(C)C2)n1 (centres undefined) | 63.3
CC(=O)NCCc1ccc(S(=O)(=O)Nc2cc(F)ccc2C)s1 | -12.2
O=c1[nH]c2nc(N3CCCCCC3)ncc2c(=O)n1-c1cccc(F)c1 | 21.7
COc1ccc2[nH]cc(C3CCN(CCC(N)=O)CC3)c2c1 | 36.6
CN(Cc1nc(C2CC2)no1)C(=O)C1COc2ccccc2C1 (centres undefined) | -9.08
CCc1nc2c(N3CCC4(CC3)CC(=O)N(CC(C)C)C4)ncnc2o1 | 87.2
O=S(=O)(NCc1ccccc1Cn1cncn1)N1CCCCCC1 | 34.7
CCS(=O)(=O)N1C[C@@H](C(=O)NC(C)C)[C@@]2(Cc3ccccc3C(=O)N2)C1 | -8.31
O=C(c1cccc(NCc2cccc(F)c2)c1)N1CCC(O)CC1 | -39.4
O=C(O)CCc1cccc(C2CCCN2Cc2cccc(Cl)c2)n1 (centres undefined) | 19.6
CN1CCN(c2ncnc3c2CCN(c2ncc(F)cn2)CC3)CC1 | 24.9
O=c1[nH][nH]c2cn(-c3ccccc3)c(=O)n12 | 63.7
Cn1ccc(C(=O)N2CCc3[nH]nc(Nc4ccccc4)c3C2)n1 | 17.04
O=C(c1ccnnc1)N1CCN(Cc2cccnc2)c2ncccc2C1 | -39.9
CNC(=O)NC1CC2(CCNCC2)c2ccc(C)cc21 (centres undefined) | 63

Structure (SMILES) | INHIBITION [%]
Cc1ccccc1-c1noc(CN2CCC(c3ccn[nH]3)CC2)n1 | -7.46
COc1cc(N2C[C@H](C(=O)NCC3CC3)[C@@H]3CCO[C@@H]3C2)ncn1 | -29.3
COc1c(Br)c(C(=O)NC2CCCCC2)nn1C | -37.1
Cc1cnn(C2CN(Cc3nc4cc(Cl)ccc4n3C)C2)c1 | -10.6
CCc1nc(CC2CN(c3ncnc4nc(C)cc(C)c34)CCO2)no1 (centres undefined) | 22
CC(C)(C)c1nccc(N2CCCCC2CCNS(C)(=O)=O)n1 (centres undefined) | -1.79
Cc1cnn(C2CN(CC(O)COc3ccc(C#N)cc3)C2)c1 (centres undefined) | 72.7
Cc1cnc(CN2CCOC(CNc3cccnn3)C2)cn1 (centres undefined) | 2.26
COc1ccc(C(CNC(=O)c2c(C)noc2C)N(C)C)cc1 (centres undefined) | 50.75
COCCCNC(=O)Cn1c(C)cc(=O)n2nc(-c3cccs3)nc12 | 49.1
O=C(CCN1C[C@H]2CC[C@@H]1C2)N1CCN(c2cccc(Cl)c2)C(=O)C1 | -6.94
O=C(c1csc(-c2ncccn2)n1)N1CCCC1Cn1cccn1 (centres undefined) | 41.5
COc1cc(O)ccc1CN1CCN(C2CCc3ccccc3C2)CC1 (centres undefined) | 37.6
CNC(=O)[C@@H]1C[C@@H](n2cc(-c3ccc(Cl)cc3)nn2)CN1 | 43.9
Cc1cnc(N2CC[C@@H]3CN(Cc4ccncc4)CCO[C@@H]3C2)nc1 | -15.3
O=C(CNCc1ccccc1Cn1cccn1)Nc1cnccn1 | 38.5
COc1ccc(Nc2nc(N)c(C(C)=O)s2)cc1Cl | 17.6
CC(C)c1nsc(N2CCC(OCCN3CCOCC3)CC2)n1 | 54.6
CC(C)(C)c1ccn(C2(C(=O)O)CCN(c3ccnc(N)n3)CC2)n1 | 34.5
O=C(Cc1ccc(F)cc1)NCc1ccc(C(=O)O)o1 | 1.62
CCN(Cc1ccc(Cl)c(Cl)c1)C(=O)CCn1cncn1 | 19.3
CCc1nc(NCCCn2cccn2)c2c(n1)c(C)nn2CC | 64
COc1cc(CN2CCCC2)ccc1Oc1ccc2c(c1)CC(CN)O2 (centres undefined) | 69
